# Results as given in PubChem BioAssay AID504652 (National Center for Advancing Translational Sciences (NCATS), 2011).
# Values joined by “and” are separate entries in the source; they are usually repeats but may differ in a detail not shown here. Equal entries are not always repeated. The campaign covered roughly 360,000 compounds. About 11,000 (3.1%) were called active. The sample as a whole holds a higher share of actives than the screen did. Values without a mark were called inactive. Cut-off read from the data, not from the text of the source: active = activity change below about -30%; inactive = the rest.
# Molecular target: D(1A) dopamine receptor (Homo sapiens) (UniProt P21728)
# Sequence (P21728 whole entry, looked up): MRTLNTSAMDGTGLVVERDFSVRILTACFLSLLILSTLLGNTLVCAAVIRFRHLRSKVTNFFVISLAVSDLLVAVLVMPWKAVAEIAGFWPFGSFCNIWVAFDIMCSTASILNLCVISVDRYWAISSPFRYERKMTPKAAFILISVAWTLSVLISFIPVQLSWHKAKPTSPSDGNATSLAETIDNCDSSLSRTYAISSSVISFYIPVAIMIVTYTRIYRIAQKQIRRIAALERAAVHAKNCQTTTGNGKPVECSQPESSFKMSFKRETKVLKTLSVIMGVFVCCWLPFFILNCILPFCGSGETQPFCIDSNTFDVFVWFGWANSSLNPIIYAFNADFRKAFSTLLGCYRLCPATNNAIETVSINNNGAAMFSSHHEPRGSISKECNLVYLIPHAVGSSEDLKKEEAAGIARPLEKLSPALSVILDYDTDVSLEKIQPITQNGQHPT
# Test: Antagonist of Human D 1 Dopamine Receptor: qHTS
# Conditions: HEK293 TREx D1 cells, calcium flux, dopamine EC80; at 10 µM; stronger effect = lower value
# Summary of the method: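 Tetracycline-induced HEK293 Trex D1 cells, force-coupled to calcium, dye-loaded; compounds added and read 180 s, then EC80 dopamine added and calcium flux tracked kinetically another 180 s.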
# % is set by controls: 0 for no effect and ±100 for the full control effect.
row,Compound,"activity change, negative = inhibition"
1,COc1ccc(CNS(=O)(=O)c2cc(-c3cc(C)no3)ccc2C(C)C)cc1,-31% (active)
2,Cc1cc2c(s1)c1cnn(Cc3cc(F)c(Cl)cc3Cl)c(=O)c1n2C,3.83%
3,CCn1c(=O)c2cc(C(=O)NCCc3ccc(Cl)cc3)sc2c2ccccc21,3.78%
4,Cc1oc(C)c(C(=O)NCCCC(=O)O)c1C(=O)NCCCC(=O)O,1.94%
5,COc1ccc(CNS(=O)(=O)c2cc3c4c(c2)CCN4C(=O)CC3)cc1,-7.89% and -23.2%
6,CCOC(=O)c1ccc(N2C(=O)c3n[nH]c(-c4ccco4)c3C2c2ccc(O)cc2)cc1 (centres undefined),13%
7,O=C(CSc1n[nH]c(-c2cccnc2)n1)Nc1ccnc2ccccc12,-30.8% (active)
8,CCC(C)c1ccc2oc(-c3ccc(NC(=O)c4cc5ccccc5o4)cc3)nc2c1 (centres undefined),-6.42%
9,O=C(c1ccc2c(c1)N(Cc1ccccc1)C(=O)c1ccccc1S2(=O)=O)N1CCCC1,1.23%
10,COc1ccc(NC(=O)c2sc3nc(-c4cc5cccc(OC)c5oc4=O)[nH]c(=O)c3c2C)cc1,7.97%
11,COc1ccc(C(=O)c2c(C)oc3cc([N+](=O)[O-])c(O)c([N+](=O)[O-])c23)cc1,12.5%
12,CC(CCCc1ccccc1)NC(=O)c1nn(-c2ccc(Cl)cc2)nc1CO (centres undefined),3.03%
13,Cc1cc2c(cc3c(SCc4nc(-c5ccccc5)oc4C)nnc(C)n32)o1,-21.6%
14,CCN(CC)CCNC(=O)CN1N=C(c2ccc(OC)cc2)CCC1=O,7.52%
15,Cc1onc(-c2ccc(F)cc2F)c1C(=O)Nc1cccc(C(F)(F)F)c1,-7.14%
16,Cc1cc(C)n(Cc2cnc(N3CCOCC3)s2)n1,-31% (active)
17,CC(=O)c1ccc(N2CCN(C3C(=O)c4ccccc4N3C(C)=O)CC2)cc1 (centres undefined),3.13%
18,CC(C)Sc1ncnc2c1cnn2-c1ccccc1,11.9%
19,CSc1ncccc1C(=O)NCc1ccccc1Cl,-34.3% (active)
20,O=C(NCCc1c[nH]c2ccc(Cl)cc12)c1ccc([N+](=O)[O-])cc1,-40.2% (active)
21,COc1ccc(OC)c(CNC(=O)CN2C(=O)CCn3nc(-c4cn(C)c5ccccc45)cc32)c1,9.51%
22,CNc1ccc(NC(C)=O)cc1[N+](=O)[O-],-1.26%
23,CCCNC(=O)c1ccc2c(c1)ncn2-c1ccc(C)cc1C,-21.9%

row,Compound,"activity change, negative = inhibition"
1,CC(C)C[C@H](NC(=O)C1CC(=O)N(c2ccc3c(c2)OCCO3)C1)C(=O)NC1CCCC1 (some centres undefined),-44.1% (active)
2,COc1ccc(NC(=O)c2ccco2)cc1NC(=O)c1ccc(C#N)cc1F,-1.13% and -9.12%
3,OCc1cnc(SCc2ccc(F)cc2)n1Cc1ccc(F)cc1,-1.85%
4,COc1ccc(NC(=O)CCc2nnc3n(CC(C)C)c(=O)c4ccccc4n23)cc1OC,12%
5,O=[N+]([O-])c1ccc2[nH]c3c(c2c1)CCCC3O (centres undefined),-30.8% (active)
6,Cc1ccc2oc(C(=O)Nc3ccc(S(=O)(=O)N4CCCCCC4)cc3)cc(=O)c2c1,-13.8%
7,CCCOc1ccc(NC(=O)CC2C(=O)N(c3ccccc3)C(=O)N2Cc2ccco2)cc1 (centres undefined),-3.01%
8,COc1ccc(OCC(=O)Nc2cccc(C(=O)OCc3cc(=O)n4nc(C)sc4n3)c2)cc1,-3.25%
9,COC(=O)c1ccc(C2C(Oc3ccccc3C)C(=O)N2CCc2ccc(OC)c(OC)c2)cc1 (centres undefined),-49.6% (active)
10,CN1CN(C)c2ccc([N+](=O)[O-])c3cccc1c23,1.14%
11,CCC(=O)N1CCc2cc(S(=O)(=O)NC(C(=O)NCCc3ccc(C)cc3)C(C)C)ccc21 (centres undefined),14.4%
12,CC(Nc1nc(N2CCOCC2)nc2ccccc12)c1ccccc1 (centres undefined),-48.3% (active)
13,CC(=O)Nc1ccc(S(=O)(=O)N2CCCC2C(=O)O)cc1 (centres undefined),2.28%
14,CCOc1ccc(C(=O)Nc2ccc3nc4c(c(Nc5ccccc5OC)c3c2)CCCC4)cc1,-7.4%
15,COCc1ccc(C(=O)N2CCc3c([nH]c4ccccc34)C2c2ccccn2)s1 (centres undefined),-33.8% (active)
16,CCCC(=O)Nc1cc(C(=O)NCc2ccc(OC)cc2)ccc1S(=O)(=O)c1ccc(Cl)cc1,3.26%
17,CC1CCN(C(=O)C2CCN(S(=O)(=O)N3CCC4(CC3)OCCO4)CC2)CC1,-37.8% (active)
18,COc1ccc(OC)c(-c2nc(C(N)=O)c3c(n2)n(-c2ccc4c(c2)OCO4)c(=O)n3C)c1,-6.79%
19,COc1ccc(CNC(=O)COc2ccccc2C(=O)c2cnn(-c3ccccc3)c2)cc1OC,-32.7% (active)
20,COCCNC(=O)c1snc2ccc(Cl)cc12,-34.4% (active)
21,Cc1ccc2[nH]cc(CCNC(=O)C3CCCCC3)c2c1,-23.8%
22,CCCNC(=O)C(CC)n1nc(CC)n2c(cc3oc(C)cc32)c1=O (centres undefined),5.42%
23,COc1ccc(O)c(C(=O)c2cnc3onc(C(C)C)c3c2)c1,-33.3% (active)

row,Compound,"activity change, negative = inhibition"
1,Cc1cc(F)ccc1NS(=O)(=O)c1ccc(-n2cccn2)cc1,-14%
2,COc1ccccc1CNC(=O)COC(=O)c1sc(C)nc1C,-37.9% (active)
3,N=c1n(CCc2ccccc2)c2ccccc2n1Cc1ccccc1F,-72.5% (active)
4,Cc1cccc(C(=O)Nc2ccc(-c3nc4ccccc4s3)c(C)c2)c1,-25.8%
5,COc1ccc(S(=O)(=O)NCc2cccn2Cc2cccc(C)c2)cc1Cl,-21.8%
6,Cc1ccc(N(CC(=O)NCC(C)c2ccccc2)S(=O)(=O)N(C)C)cc1 (centres undefined),-3.48%
7,Cc1cc(C)cc(-n2c(SCC(=O)NCC3CCCO3)nc3c([nH]c4ccccc43)c2=O)c1 (centres undefined),-4.35%
8,CCCCN1C(=O)c2[nH]nc(-c3ccccc3O)c2C1c1cccc(OCc2ccccc2)c1 (centres undefined),6.88%
9,CN(C)c1ccc(NC(=O)CSc2nc(-c3ccco3)cc(C(F)(F)F)n2)cc1,-4.62%
10,O=C(Nc1ccc2c(c1)OCCO2)c1ccoc1,15.7%
11,Cc1ccc2c(=O)cc(C(=O)Nc3sc4c(c3C(=O)NCc3cccnc3)CCCC4)oc2c1,-10.7%
12,CCOC(=O)c1ccc(NC2=CC(c3ccc(OCC)cc3)N(c3ccc(C(=O)OCC)cc3)C2=O)cc1 (centres undefined),-6.51%
13,COc1cc(NC(=O)CCS(=O)(=O)c2ccc3c(c2)oc(=O)n3C)cc(OC)c1,-5.28%
14,Cc1ccc(NC(=O)CCNC(=O)c2ccc([N+](=O)[O-])cc2)cc1S(=O)(=O)N1CCOCC1,4.33%
15,CCc1ccccc1N1C(=O)CN(S(=O)(=O)CC)CC1(C)C(=O)NC1CCCCC1 (centres undefined),-10.1%
16,Cc1nn(C)cc1CNC(=O)Nc1ccc(Cl)cc1,5.45%
17,COCCCNC(=O)/C(C#N)=C/c1c(N2CCCCCC2)nc2ccccn2c1=O,13.8%
18,Cc1c(C(=O)N(C)C)sc2c1c(=O)n(-c1ccc(F)cc1)c(=O)n2CC(=O)N(C)c1ccccc1,-0.832%
19,O=C(NCCc1csc(-c2ccc(C(F)(F)F)cc2)n1)C(=O)Nc1ccc(F)c(Cl)c1,-0.398%
20,CCOC(=O)c1ccc(NC(=O)c2ncn(-c3ccccc3)n2)cc1,-18.3%
21,O=C(c1cc(-c2ccc(O)cc2)on1)N1CCOCC1,-2.21%
22,Cc1ccccc1-c1n[nH]c(=S)n1/N=C/c1ccc(-c2ccccc2Br)o1,-0.652%
23,CCOC(=O)C1CCN(C(=O)C2CCN(S(=O)(=O)N3CCCC3)CC2)CC1,-2.4%

row,Compound,"activity change, negative = inhibition"
1,COc1ccccc1N1CCN(Cc2cc(OC)c3c(c2)OCO3)CC1,-0.813%
2,Cc1ccc(Cc2nc3ccccc3nc2SCC(=O)Nc2cccc(C(F)(F)F)c2)cc1,-11.6%
3,O=C(CSc1nnc(-c2ccncc2)n1-c1ccccc1)Nc1ccc(Cl)c(Cl)c1,7.05%
4,O=C(CSc1oc(-c2ccco2)nc1S(=O)(=O)c1ccccc1)c1ccc(Cl)cc1,-17.4%
5,CC(NC(=S)Nc1ccccc1)C1COc2ccccc2O1 (centres undefined),-14.2%
6,COc1ccc(C(=O)NC(=S)Nc2ccccc2N2CCN(S(C)(=O)=O)CC2)cc1OC,-7.6%
7,COc1cccc(NC(=O)N2CCN(C(=O)c3nsc4ccccc34)CC2)c1,-44.8% (active)
8,Cc1ccc(SCC(=O)Nc2ccc3oc(-c4ccccc4F)nc3c2)cc1,-5.46%
9,CC(=O)c1cc(C#N)c(N2CC(C)OC(C)C2)nc1C (centres undefined),-0.422%
10,COc1ccc(Cn2cc(C(=O)c3ccc(C)cc3)c(=O)c3cc(OC)c(OC)cc32)cc1,-0.034%
11,O=C(COC(=O)Cc1ccccc1F)NCCc1ccccc1,-27%
12,Nc1ccc(C(=O)N2CCN(S(=O)(=O)c3ccc(Cl)cc3)CC2)cc1[N+](=O)[O-],-1.4%
13,O=S(=O)(NCC1CC1)c1ccc(F)c(Cl)c1,-3.94%
14,COc1ccc(CNCCCO)cc1OC,14.1%
15,Cc1ccc(CCNC(=O)c2ccc3c(c2)N(Cc2cc(C)ccc2C)C(=O)c2ccccc2S3=O)cc1 (centres undefined),-1.98%
16,CC(C)CC(=O)N=C1SC2CS(=O)(=O)CC2N1CCc1ccccc1 (centres undefined),4.43%
17,CC(=O)Nc1ccc(S(=O)(=O)Oc2ccc(Br)cc2C(=S)N2CCOCC2)cc1,0.681%
18,CCc1ccccc1NC(=O)N1CCN(C(=O)c2nsc3ccccc23)CC1,5.59%
19,O=C(Nc1ccccc1)OCc1cc(-c2ccc(Cl)cc2)on1,-32.2% (active)
20,CN(CC(=O)Nc1ccccc1F)S(=O)(=O)c1ccc2c(c1)c(=O)n(C)c(=O)n2C,8.37%
